Measured values taken from PubChem BioAssay (EPA / NIEHS).
The source made the active and inactive calls. The calls were made as follows: active = hit-call score of the fitted dose curve at least 0.9, where 1 is the maximum; inactive = score below 0.9.

read-out: Lipoprotein lipase (LPL), LPL (gene 4023); assay: LTEA_HepaRG_LPL: Life Technologies and Expression Analysis (LTEA) Assay for Lipoprotein lipase (LPL) using HepaRG (AID 2283515); details: mRNA level, 48 h; actives raise or lower the signal
Procedure: LTEA_HepaRG is a cell based, multiplexed-readout assay that uses HepaRG, a human liver cell line, with measurements taken at 48 hours after chemical dosing on a 96-well plate.LTEA_HepaRG_LPL is one of 102 assay component(s) measured in the LTEA HepaRG cell culture assay. It is a marker of Steatosis.Data from the assay component LTEA_HepaRG_LPL was analyzed into 1 endpoint. This assay endpoint, LTEA_HepaRG_LPL, was analyzed with bidirectional fitting relative to DMSO as the negative control and baseline of activity. Using a type of inducible reporter, measures of mRNA induction for gain or loss-of-signal activity can be used to understand regulation of transcription factor activity. To generalize the intended target to other relatable targets, this assay endpoint is annotated to the esterase intended target family, where the subfamily is lipase.
A total of 1060 chemcials from the ToxCast library were tested in eight-point concentration-response experiments. Cell culture and cytotoxicity assays were conducted at Thermo Fisher Scientific's Custom Services facility (Madison, WI). A single lot of human HepaRG cells (Thermo Fisher Scientific, Frederick, MD) was used for the cell culture experiments. 96-well format collagen type I coated plates of human HepaRG cells were prepared using established methods. Briefly, cryopreserved HepaRG cells were thawed, plated at a density of approximately 100,000 cells/well in HepaRG Thaw, Plate, and General Purpose media (HPRG770, Thermo Fisher Scientific), and incubated for 48 hours. 0.5% DMSO was selected as vehicle control to balance the requisite need of DMSO in HepaRG cultures to maintain differentiation (for example, baseline metabolism, proportions of hepatocytes vs. cholangiocytes), while enabling further hepatic receptor pathway activation (for example, PXR and CAR) in response to chemical exposure. 48 hours after plating, the culture medium was replaced with HepaRG Serum-Free Incudtion Media. Cells were exposed to each test chemical in duplicate and maintained in CO2 incubators for another 48 hours. Chemical plates were thawed to room temperature and 200x concentrations of treatment groups were prepared. 8-point conentration-reponse curves were made with the highest exposure at 100 uM, followed by half-log dilutions, all in 0.5% DMSO. Each test plate contained variouse controls, induction positive controls (1mM phenobarbital), cytotoxicity positive controls ([…] aflatoxin B1), vehicle controls (0.5% DMSO), and total lysis controls (0.5% DMSO). Cell morphology images were taken using an Essen IncuCyte FLR automated microscope, with six 96-well plates imaged in about 24 minutes. Images were captured and exported and JPEG files. Spent culture media was transfered to black-well plates for the LDH assay, and remaining media was sorted at -80 C for later use. Cells were treated with RLT buffer and frozen until shipped for gene expression analysis. Total RNA was isolated from the cell suspension in 75 uL of Buffer RLT (Qiagen, Germantown, MD 20874) by Quintiles/Expression Analysis (Durham, NC) using a custom isolation procedure. Total RNA from each plate well was transferred to a preamplification plate. Fluidigm's 96.96 Dynamic ArrayTM (Fluidigm, Amsterdam, the Netherlands) technology was used for gene expression analyses by quantitative reverse transcription polymerase chain reaction (qRT-PCR, performed by Quintiles/Expression Analysis, Durham, NC)89. Standard TaqManTM Assays (Applied Biosystems/ThermoFisher Scientific, Foster City, CA) were used to assess the expression of 93 genes selected based on their selectivity and sensitivity to important hepatic receptors known to be modulated by environmental chemicals; importance in human hepatocyte functionality; and hepatotoxicity. […]

SMILES	outcome	AC50
Oc1ccc2ccc3cccc4ccc1c2c34	inactive	–
O=C(Nc1ccccc1)c1ccccc1I	inactive	–
C[C@]12C=CC3=C4CCC(=O)C=C4CC[C@H]3[C@@H]1CC[C@@H]2O	inactive	–
Brc1ccc(Oc2ccccc2)cc1	inactive	–
CCC(C)c1ccc(O)cc1 (stereo not given)	inactive	–
Nc1ccc(Oc2ccc(N)cc2)cc1	inactive	–
ClC1=C(Cl)[C@]2(Cl)[C@H]3[C@H]([C@@H]4C=C[C@H]3C4)[C@@]1(Cl)C2(Cl)Cl	inactive	–
CCOc1cccc(C2(N3CCN(c4ccccc4)CC3)CCC(C)CC2)c1 (stereo not given)	inactive	–
OCCCBr	inactive	–
O=C(N[C@H](c1ccccc1)[C@@H]1CN2CCC1CC2)c1c(Cl)ccc(C(F)(F)F)c1Cl	–	11.1 µM (active)
COc1cc(C=O)cc2c1[C@H](COC(N)=O)[C@]1(OC(C)=O)ON2C[C@H]2[C@@H]1N2C(C)=O	–	0.272 µM (active)
ClCCOCCCl	inactive	–
Cc1ccc(N=C=O)cc1N=C=O	–	3.41 µM (active)
ClC1=C(Cl)C2(Cl)C3C(Cl)C=CC3C1(Cl)C2(Cl)Cl (stereo not given)	inactive	–
CCOC(=O)[C@]1(c2ccccc2)Oc2ccccc2[C@@H]1N	–	50 µM (active)
CC(C)COC(=O)c1ccccc1C(=O)OCC(C)C	inactive	–
Clc1ccc(C(c2ccc(Cl)cc2)C(Cl)Cl)cc1	inactive	–
CCCSC(=O)N(CCC)CCC	inactive	–
OCCCl	inactive	–
Nc1ccc(N=Nc2ccccc2)cc1	–	22.3 µM (active)

SMILES	outcome	AC50
CN(C)c1ccccc1	inactive	–
CCCCOC(=O)c1ccccc1C(=O)OCc1ccccc1	inactive	–
CCC[CH2][Sn]([Cl])([CH2]CCC)[CH2]CCC	inactive	–
CN(C)C(=O)Nc1ccc(Cl)cc1	inactive	–
CC(O)CCO (stereo not given)	inactive	–
CCCCCCCCOC(=O)c1ccc(C(=O)OCCCCCCCC)c(C(=O)OCCCCCCCC)c1	inactive	–
CC(C)(O)c1cnn2c(-c3ccc(F)c(-c4c(F)cccc4C#N)c3)cnc2n1	inactive	–
CCC12COCN1COC2	inactive	–
OCCOCCO	inactive	–
Nc1cc(Cl)cc(C(=O)O)c1Cl	inactive	–
CN(C)[C@@H]1C(=O)C(C(N)=O)=C(O)[C@@]2(O)C(=O)C3=C(O)c4c(O)cccc4[C@@](C)(O)[C@H]3C[C@@H]12	inactive	–
N#CC(Br)(Br)C(N)=O	inactive	–
CC(C)(C)C(O)(CCc1ccc(Cl)cc1)Cn1cncn1 (stereo not given)	–	74.4 µM (active)
[Cl-].[Cl-].[Hg+2]	inactive	–
Cc1cccc(N)c1N	–	35.8 µM (active)
CCCCCCCCCCCCCN1CC(C)OC(C)C1 (stereo not given)	inactive	–
O=P(OCCCl)(OCCCl)OCCCl	inactive	–
CC(C)N(Cc1ccccc1)C(=O)C(C)(C)C	inactive	–
O=C(O)C1C2CCC(O2)C1C(=O)O (stereo not given)	inactive	–
CCN(CC)N=O	inactive	–
